# Only some compounds are listed: those with a hit (about 2.1% of all), similar ones and a draw of the others.
# Efa HMGR inh = inhibitors of class II HMG-CoA reductase from Enterococcus faecalis; AID 1066; hit rate 0.41% among 190,000; purified E. faecalis HMGR, NADPH absorbance 340 nm kinetic; inhibition, % at 10 µM;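 active means inhibition above a set limit, the median over all tested compounds plus 3 SD, cut at about 9.5% in these data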;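 further: enzyme runs in reverse so mevalonate oxidation gives rising NADPH absorbance; 0% = complete reaction with DMSO and 100% = background rate lacking mevalonate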
# PGE2 EP2 inh = inhibitors of human EP2 prostaglandin E2 receptor; inhibition, % at 25 µM; P43116; C6 glioma cells expressing human EP2, cAMP TR-FRET; cells stimulated with saturating PGE2; hit rate 0.52% among 260,000;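 active means percent inhibition above 40 after rounding to a whole number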;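 further: rat C6 glioma host cells with rolipram phosphodiesterase inhibitor present; the protocol text gives 20 µM as final concentration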
# Target sequence (P43116 whole entry, looked up): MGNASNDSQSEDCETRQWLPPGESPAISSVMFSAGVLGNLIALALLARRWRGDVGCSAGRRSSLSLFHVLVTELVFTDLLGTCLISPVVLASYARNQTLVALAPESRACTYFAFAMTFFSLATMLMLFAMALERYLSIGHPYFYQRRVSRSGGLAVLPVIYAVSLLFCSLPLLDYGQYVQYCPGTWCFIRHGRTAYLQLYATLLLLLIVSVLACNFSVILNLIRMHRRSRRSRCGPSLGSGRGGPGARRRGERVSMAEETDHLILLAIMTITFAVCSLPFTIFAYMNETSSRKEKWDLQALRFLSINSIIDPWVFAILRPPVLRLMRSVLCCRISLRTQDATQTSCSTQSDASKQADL
# EP2 mod = EP2 receptor (human) modulation. P43116. EP2-expressing cells, cAMP HTRF FRET, PGE2 co-stimulation. induction, % at 25 µM. hit rate 0.83% among 260,000;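 active means compounds whose cAMP rise, as percent of the full-agonist control response, exceeds 60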;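 further: rat C6 glioma line stably carrying human EP2 under a CMV promoter; the protocol text gives 20 µM as final concentration; 100% = response of wells given 1 µM PGE2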
# Avidin bead fluor = compound fluoresces at 488/530 nm on avidin beads. compound fluorescence 488/530 nm, flow cytometry; stronger effect = higher value. fluorescence (KMESF) at 10 µM. AID 1775. hit rate 0.38% among 220,000; in the data active means fluorescence above about 47
# GSH fluor = GSH bead compound fluorescence profile; hit rate 0.25% among 190,000; fluorescence (KMESF) at 10 µM; GSH beads flow cytometry, compound fluorescence 488/530 nm; stronger effect = higher value; in the data active means fluorescence above about 89;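 further: glutathione beads carrying GST-tagged Bcl family fusion proteins plus one bare bead set; values are compound well signal with DMSO vehicle wells as background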
# EP2 confirm = EP2 receptor cAMP induction, counter-screens negative; calls only at 20 µM (by protocol); C6 glioma EP2 cells, cAMP HTRF induction; plus low (about EC15) PGE2 agonist; shares compounds with EP2 mod; hit rate 47% among 1,300; AID 1080;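 active means cAMP induction above 50% in the main assay while under 30% in all four parallel counter assays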;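 further: rat C6 glioma cells stably expressing human EP2 receptor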
# An asterisk follows results filed as active; i = inactive; nt = no result given; + = active, no number; ! = not active in a repeat.
SMILES,Efa HMGR inh,PGE2 EP2 inh,EP2 mod,Avidin bead fluor,GSH fluor,EP2 confirm
CC(C)c1ccc(OCC(=O)NC(=S)Nc2ccc3c4c(cccc24)CC3)cc1,0,20,66*,39,11,i
O=c1oc2c3c4c(cc2c(C(F)(F)F)c1CCN1CCOCC1)CCCN4CCC3,-5,9,73*,10,29,i
CCSc1ncnc2sc3c(c12)CCC3,-4,12,73*,4,49,+
COC(=O)c1ccc(/C=C(\C#N)c2ccccn2)cc1,4,1,-24,8,13,nt
COc1ccccc1/C=N/N(C(C)=O)c1nc(-c2ccc(F)cc2)cs1,6,3,73*,23,9,i
N#Cc1c(N2CCOCC2)nc(-c2ccco2)c2c1CCCC2,1,9,58,8,15,nt
Cc1occc1-c1nnc(SCC(N)=O)o1,-7,6,19,10,10,nt
CCN(Cc1ccccc1)C(c1cc2cc(C)cc(C)c2[nH]c1=O)c1nnnn1CCOC (stereo unspecified),-3,18,73*!,29,14,i
COc1ccc(C2=Nn3c(nnc3-c3ccc(OC)cc3)SC2)cc1,-3,5,92*,5,41,+
CC(=O)NC1=NN(C(C)=O)C2(S1)C(=O)N(C)c1c(C)cc(C)cc12 (stereo unspecified),nt,13,-9,nt,nt,nt
Cc1ccccc1NC1=NC(=S)N(c2ccccc2)C12CCOC(C)(C)C2 (stereo unspecified),1,2,22,10,17,nt
COc1ccc(OC)c(/C=C/C(=O)N2CCCc3ccccc32)c1,0,5,79*,11,67,+
COC(=O)c1cn(CC(=O)Nc2cccc(OC)c2)c2ccccc12,nt,12,-37,nt,nt,nt
CCn1c(=O)oc2cc(S(=O)(=O)NCC3(c4ccccc4)CCCC3)ccc21,nt,6,-32,nt,nt,nt
CCc1ccc(C2c3[nH]c4ccccc4c3CCN2C(=O)CN2CCN(CC)CC2)cc1 (stereo unspecified),6,8,-37,6,18,nt
CCOP(=O)(OCC)c1nc(/C=C/c2ccccc2)oc1NCc1ccc(OC)cc1,2,11,31,6,37,nt
Cc1ccccc1Cn1c(-c2cncs2)nc2ccccc21,3,16,68*,8,45,i
c1cncc(-c2nnc(SCCN3CCOCC3)o2)c1,nt,17,4,nt,nt,nt
COc1ccc(C)cc1NC(=O)C1CC(=O)OC12CCCCC2 (stereo unspecified),1,10,65*,6,38,i
Cc1nc(C(N)=O)c2[nH]c(=O)n(-c3cccc(Cl)c3)c2n1,nt,9,-7,nt,nt,nt
CC1(C)C2CCC1(C)C(OC(=O)CC(=O)O)C2 (stereo unspecified),-8,17,62*,18,36,+
COc1ccc(C(=O)NCc2nc(-c3ccncc3)n[nH]2)cc1,nt,10,17,nt,nt,nt
CCOC(=O)c1c(-c2ccc(C)cc2)csc1NC(=O)c1ccc(N2C(=O)CCC2=O)cc1,1,12,70*,11,9,i
Cn1c(=O)c2c(SCc3cccnc3)nc(CC(C)(C)C)nc2n(C)c1=O,-2,6,59,24,14,+
CCOc1nc(N)c(C#N)c(-c2ccccc2OC)c1C#N,nt,14,36,nt,nt,nt
SMILES,Efa HMGR inh,PGE2 EP2 inh,EP2 mod,Avidin bead fluor,GSH fluor,EP2 confirm
Cc1nnc(SCC(=O)Nc2cccc(Cl)c2)s1,nt,8,3,nt,nt,nt
Cc1cc(-c2cncnc2C2CCCN(C(=O)c3ccncc3)C2)on1 (stereo unspecified),nt,nt,-8,nt,nt,nt
COCCNC(=O)Cn1cc(/C=C2\C(=O)NC(=O)N(c3ccccc3)C2=O)c2ccccc21,nt,12,41,nt,nt,nt
CCCC(=O)Nc1ccc(N2CCN(C(=O)C(C)C)CC2)cc1,nt,10,6,nt,nt,nt
Cc1ccccc1Cn1c(Cc2ccccc2)nc2ccccc21,-5,7,71*,8,9,+
CCOC(=O)/C(N=Nc1c(Br)cc(Br)cc1Br)=C(\C)O,-3,8,68*,9,11,i
O=C1C(=O)N(CCOCCO)C(c2ccccn2)/C1=C(/O)c1ccccc1 (stereo unspecified),nt,9,11,nt,nt,nt
N#Cc1sc2nc(-c3ccccc3)cc(-c3ccco3)c2c1N,-3,12,31,4,42,nt
O=C(O)CCCN1C(=O)/C(=C\c2ccco2)SC1=S,12*,8,74*,10,10,+
Cc1ccc(N(Cc2ccccc2)Cc2ccccc2)cc1,nt,10,52,nt,nt,i
Cc1cccc(/C=N/Nc2cc(N3CCOCC3)nc(N3CCOCC3)n2)c1,-6,4,80*,8,9,+
COc1ccc(S(=O)(=O)NCC(=O)NCC2CCCO2)cc1 (stereo unspecified),nt,11,13,nt,nt,nt
Cc1ccc(C2(NCc3ccc(OCC(=O)N4CCOCC4)cc3)CC2)cc1,nt,6,-43,nt,nt,nt
COC(=O)C1C(=O)C2=C(CC1C)Nc1ccccc1NC2c1ccccc1Br (stereo unspecified),nt,11,-29,nt,nt,nt
Cc1ccc(/C=N/Nc2cc(C)nc(N3CCOCC3)n2)cc1,nt,10,-19,5,nt,nt
CCCCC(=O)C1CCN(Cc2ccccc2)CC1,-1,8,106*,7,10,i
c1ccc(-c2nnc3sc(-c4ccncc4)nn23)cc1,-2,4,6,7,24,nt
CCSc1ccccc1C(=O)n1nnc2ccccc21,-2,4,68*,nt,41,i
Cc1ccc(/C=c2/sc3nnc(-c4ccccc4Cl)n3c2=O)o1,0,4,8,27,20,nt
CC(=O)N=c1sc2ccccc2n1C,-6,16,47,32,28,nt
COc1ccc(C(=O)Nc2ncc([N+](=O)[O-])s2)cc1,nt,14,-52,nt,nt,nt
CC(=O)N1Cc2ccccc2C(C)CC12CCCCC2 (stereo unspecified),-4,11,66*,13,16,+
CCCCOC(=O)CSc1nc(N)c(C#N)c(-c2ccc(OCC)cc2)c1C#N,1,17,74*,8,33,i
CSc1cccc(NC(=O)Cn2cnc3c(=O)n(C)c(=O)n(C)c32)c1,nt,8,-44,nt,nt,nt
COc1ccc(N(C(=O)c2ccco2)S(=O)(=O)c2cccs2)cc1,-3,26,-11,7,39,nt
Cc1nc2c3cc(F)ccc3n(Cc3ccccc3)c2s1,-2,2,72*,15,6,+
CCOP(=O)(OCC)c1nc(-c2cccc3ccccc23)oc1NCc1ccccc1,-12,2,77*,17,31,+
CC(NC(=O)Nc1ccccc1)C(c1ccccc1)N1CCOCC1 (stereo unspecified),2,5,-7,12,4,nt
